Screens (PubChem)
Compounds with a hit are over-represented: about 19% of the library has one in this group of screens.
SARS PLP yeast: qHTS of Yeast-based Assay for SARS-CoV PLP; S. cerevisiae expressing SARS-CoV PLpro, growth rescue; Potency, µM (doses to about 32.9 µM), without a hit: top-dose activity, positive = growth rescue, usual class: activators; actives 0.19% (n = 330,000); calls by dose curve; note: potency is the fitted concentration of half-maximal effect; 0% is about no effect; nearly all actives have a fitted effect of over 55% in size
Shiga toxin inh: A qHTS for Small Molecule Inhibitors of Shiga Toxin. Vero cells, Shiga toxin protein synthesis inhibition reporter. inhibition, % at 38.7 µM. actives 9.2% (n = 290,000). AID 2315, 2010; in the data active = inhibition mostly above about 28%, no sharp cut-off; inactive = mostly below about 43%; note: 0% is about no effect
Pf growth 96h: Primary qHTS for delayed death inhibitors of the malarial parasite plastid, 96 hour incubation. P. falciparum luciferase reporter growth, 96 h. Potency, µM (titrated, usually from 28.7 µM), for inactives: top-dose activity change, negative = inhibition, actives largely listed as inhibitors. actives 6.9% (n = 320,000); note: potency is the fitted concentration of half-maximal effect; % is set by controls: 0 for no effect and ±100 for the full control effect
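Readout is luminescence from an integrated firefly luciferase in P. falciparum. Red cells, 2% hematocrit and 0.05% parasitemia final, were cultured with compound through two parasite generations (96 hours) at 37 C, 5% CO2.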
AMA1-RON2 inh: qHTS for Inhibitors of AMA1-RON; Towards Development of Antimalarial Drug Lead: Primary Screen | Plasmodium falciparum AMA1 (3D7) - RON2 peptide interaction | AlphaScreen AMA1-biotinylated RON2 peptide binding | Potency, µM (highest dose often 58.2 µM), inactives show at the highest dose activity change, negative = inhibition, usual class: inhibitors | actives 0.2% (n = 360,000) | AID 720542, 2013;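 note: potency is the fitted concentration of half-maximal effect; 0% = vehicle wells and -100% = peptide control; nearly all actives have a fitted effect of over 45% in size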
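AMA1 (3D7) with his tag at 25 nM final met compounds first, then biotinylated RON2 peptide at 25 nM; detection used donor plus acceptor beads, 10 µg/mL apiece, read by AlphaScreen after 30 min at room temperature.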
CHX counter: Cycloheximide Counterscreen for Small Molecule Inhibitors of Shiga Toxin; cell reporter, cycloheximide protein synthesis inhibition counterscreen; max response, %; actives 12% (n = 300,000); AID 2314, 2010; in the data active = max response mostly above about 13%, no sharp cut-off; inactive = mostly below about 14%; note: read at 38.3 µM for the half of the compounds with a filed dose; 0% is about no effect
Pf growth 48h: Primary qHTS for delayed death inhibitors of the malarial parasite plastid, 48 hour incubation | P. falciparum luciferase growth in erythrocytes, 48 h | Potency, µM (doses to about 28.7 µM), inactives show at the top dose activity change, negative = inhibition, actives largely listed as inhibitors | actives 5.9% (n = 310,000) | AID 504832, 2011; note: potency is the fitted concentration of half-maximal effect; % is set by controls: 0 for no effect and ±100 for the full control effect
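Cell-based growth assay: transgenic P. falciparum expressing firefly luciferase, cultured in red cells within RPMI 1640 containing 0.5% w/v Albumax, 24 mM bicarbonate and gentamycin. A drop in luciferase activity indicates inhibition.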
An asterisk follows results filed as active; i = inactive; ? = inconclusive; · = no result given; [ ] = another dose, or the depositor's remark. Unless noted, calls come from the whole dose curve; as a rule, active = well fitted curve in the direction sought with a large enough effect; inconclusive = small, poorly fitted or top-dose-only effect, or another doubt; inactive = no such curve, though single readings can be large; an effect the other way counts as inactive or inconclusive.

SMILES	SARS PLP yeast	Shiga toxin inh	Pf growth 96h	AMA1-RON2 inh	CHX counter	Pf growth 48h
O=C(COc1ccc(Cl)cc1Cl)NC(=O)N1CCOCC1	-3%	93*	·	2%	35*	94%
Cc1c(C(=O)NCc2cccnc2)oc2ccc(S(=O)(=O)N3CCCCC3)cc12	7%	1	?	1%	-4	5.2µM*
CCn1c(/C=C/c2ccccc2)nc2ccccc21	-12%	62*	-79%	24%	33*	266%
CC1CCN(C(=O)CSc2nnc(-c3cc4ccccc4cc3O)n2Cc2ccco2)CC1	-6%	-21	3%[5.75 µM]	19%	-2	12µM*
CC1CCC(NC(=O)COC(=O)c2ccco2)CC1 (stereo unspecified)	-2%	·	5%	-3%	·	-18%
C=CCOc1nc(-c2ccncc2)nc2ccccc12	-9%	-14	18%	-3%	3	7.4µM*
COc1ccccc1/C=C/C(=O)NCC(=O)N/N=C/c1ccccc1	-5%	-4	29%	9%	9	5%
COc1ccc(NC(=O)c2cc(-c3ccccn3)nc3ccccc23)cc1S(=O)(=O)N(C)C	-1%	·	-25%	-7%[11.6 µM]	·	?
COc1ccc(C)cc1Nc1n[n+](C)c(-c2c3ccccc3cc3ccccc23)s1	-5%	15	?	-12%	7	?
O=C(c1ccc([N+](=O)[O-])s1)N1CCN(c2ccc(C(F)(F)F)cn2)CC1	-16%	42	3.3µM*	3%	8	?
CC(C)C(=O)NNC(=O)C1CC1(c1ccccc1)c1ccccc1 (stereo unspecified)	2%	8	-21%	55%	-3	·
OC1OC[C@H](O)[C@@H](O)[C@@H]1O (stereo partly specified)	·	-3	·	·	-5	·
Cc1ccc(NC(=S)Nc2cccc3cnccc23)cc1C	2%	54	?	21%	32*	?
CC(=O)Nc1ccn(C2CC3OCC(NC(=O)C(Cc4ccccc4)NC(=O)OC(C)(C)C)C3O2)c(=O)n1 (stereo unspecified)	·	-5	·	·	15	·
Cc1ccc(O)c(C(=O)c2cnc3c(c2)COc2ccccc2-3)c1	-51%	11	?	?	19	4.1µM*
COc1ccc2cc(C(=O)/C=C/c3cc(OC)c(O)c(OC)c3)ccc2c1	-1%	39	?	-8%	16	?
O=C(c1ccc(=O)[nH]n1)N1CCN(S(=O)(=O)c2ccc(C(F)(F)F)cc2)CC1	6%	·	?	3%	·	?
COc1cccc(NC(=O)Nc2nc(SC(C)(C)C)ns2)c1	-4%	·	-91%	-2%	25*	?
Cc1ccc(-c2cc(C(=O)Nc3cccnc3)c3ccccc3n2)s1	-5%	-1	?	31%	10	2.6µM*
C/C(=N\NC(=O)c1cccc2ccccc12)c1cccs1	-5%	70*	100%	18%	29*	82%
O=[N+]([O-])c1ccc(COc2cccnc2)cc1	-2%	56*	?	-11%	41*	41%
O=C(Nc1ccc(N2CCOCC2)nc1)c1ccc(Cl)cc1	2%	49*	15%	-2%	16*	9%
COc1ccc(-n2c(N)c(-c3nc4ccccc4n3C)sc2=S)cc1	-2%	20	28%	82%	10	0.93µM*
C/C=C(\C)C(=O)NCCN1C2=NC[C@@H](C)N2C[C@H]1Cc1ccc(O)cc1	1%	14	50%	6%	1	51%
Cc1cccc(CCNC(=O)C2CC(O)CN2C(=O)Nc2ccccc2)c1 (stereo unspecified)	·	·	·	-3%	·	·
SMILES	SARS PLP yeast	Shiga toxin inh	Pf growth 96h	AMA1-RON2 inh	CHX counter	Pf growth 48h
O=C(NCc1ccccn1)c1cc(-c2ccccc2)nc2ccccc12	3%	-10	6%	7%	-2	?
CC(C)(C)NC(=O)CSc1nnc(NC(=O)c2ccccc2Cl)s1	2%	30	-4%	5%	12	18%
N=Cc1c(O)n(-c2ccc(C34CC5CC(CC(C5)C3)C4)cc2)c(=O)[nH]c1=O	10%	27*	44%	9%	48*	35%
N#CCCn1cc(/C=N/N=C2\NC(=O)C(CC(=O)O)S2)c(-c2ccc(F)cc2)n1 (stereo unspecified)	0%	-7	-13%	141%	-1	3%
OC(CCN1CCOCC1)c1ccccc1 (stereo unspecified)	-6%	-6	121%	-8%	-1	75%
COC(=O)C(CCSC)NC(=O)c1cc2c(n(-c3ccc(C)cc3)c1=O)CCCC2=O (stereo unspecified)	-1%	25	?	-1%	19*	23%
CNC(=S)N/N=C/c1ccc(C(C)C)cc1	·	·	·	88%	·	·
COc1ccc2nc(NC(=O)Cc3cccs3)sc2c1	9%	152*	·	1%	51*	151%
COc1ccc(OC)c(NC(=O)CSc2ccc3nnc(-c4cccnc4)n3n2)c1	-1%	13	12µM*	?	8	?
Cc1ccn2cc(C(=O)N3CCCC(Nc4ccc(F)cc4)C3)nc2c1 (stereo unspecified)	?	22	85%	1%	8	2%
COC(=O)c1cc(-c2ccccc2)sc1N	-17%	58*	166%	i	26*	·
Cc1ccc(-c2nc(C#N)c(N3CCC(C)CC3)o2)cc1	-2%	65	0%	?	17*	17%
COc1cc(C)c(COc2ncnc3ccccc23)cc1OC	1%	23	-5%	8%	8	?
COc1cccc(CN2CCc3ccc(NC(=O)CCc4ccc(C)cc4)cc3C2)c1O	-1%	-3	?	5%	14	?
O=[N+]([O-])c1ccc(C=CC=Cc2ccccc2)cc1	·	·	·	-20%	·	·
Cc1cccc(OCCCC(=O)NCc2ccco2)c1	-4%	-11	?	-6%	-1	?
CC(C)CCc1noc(CN2CCC(CCN3CCCC3=O)CC2)n1	0%	30	13µM*	-9%	15	18%
CCN(CC)C(=O)C1=C(C)N(Cc2ccccc2)C(=O)C(CC(=O)NCc2ccco2)C1 (stereo unspecified)	·	·	·	0%	·	·
Cc1noc2ncnc(Oc3cc(Cl)ccc3Cl)c12	1%	3	13µM*	2%	8	?
COc1ccc(NC(=O)CNS(=O)(=O)c2ccccc2)cc1Cl	1%	4	48%	26%	14*	-3%
CCOc1cc(/C=C(/C#N)c2nc3ccccc3[nH]2)ccc1OCc1ccc(C(=O)O)o1	-1%	30	8%	19%	8	?
O=C(O)c1ccccc1C(=O)Nn1cnnc1	0%	-19	5%	-1%	-4	-7%
